Test [1] in a line: NCI Yeast Anticancer Drug Screen. Data for the rad50 strain (AID 155).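 Also: 0% = growth of vehicle-only cultures of the same strain.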 The conditions noted are these: S. cerevisiae rad50 strain growth inhibition, active compounds read high. In a few lines: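 Readout: growth inhibition relative to vehicle-treated cultures. Compound exposure was carried out in a genetically defined yeast strain deficient in DNA damage repair.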
The nature of test [2]: NCI Yeast Anticancer Drug Screen. Data for the mec2-1 strain (AID 157). To be noted: S. cerevisiae mec2-1 strain, active compounds read high. Summed up:
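Mutant yeast (mec2-1) grown with compound; growth inhibition relative to vehicle control reported.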

Test [3] is described as follows: NCI Yeast Anticancer Drug Screen. Data for the sgs1 mgt1 strain (AID 161).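 Also: 0% = growth of cultures given vehicle only.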 The conditions noted are these: S. cerevisiae sgs1 mgt1 strain, active compounds read high. Summed up: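 Percent growth inhibition was derived by comparing compound-exposed mutant yeast with vehicle-exposed cultures. The strain carries alterations in DNA damage repair.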
Test [4] is described as follows: NCI Yeast Anticancer Drug Screen. Data for the cln2 rad14 strain (AID 165).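 Also: 0% = growth equal to vehicle treated cultures.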 To be noted: S. cerevisiae cln2 rad14 strain, active compounds read high. Summed up:
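Readout is yeast growth inhibition versus vehicle-treated controls, using a strain with cln2 and rad14 alterations exposed to compound.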

Test [5] can be described thus: NCI Yeast Anticancer Drug Screen. Data for the bub3 strain (AID 167). The conditions noted are these: S. cerevisiae bub3 mutant strain, active compounds read high. In a few lines:
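Readout: yeast growth inhibition, expressed relative to vehicle-only wells. The test organism is a mutant strain from a panel with lesions in DNA repair or checkpoint genes.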

Test [6] can be described thus: NCI Yeast Anticancer Drug Screen. Data for the mlh1 rad18 strain (AID 175). To be noted: S. cerevisiae mlh1 rad18 strain growth inhibition, active compounds read high. In a few lines:
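Genetically defined yeast (DNA repair-deficient) exposed to compounds; growth inhibition determined relative to vehicle.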

[7] abbreviates: at 5.0 µM (retest, dose inferred, filed as 0.5).
The mark [8] stands for this setting: at 50.0 µM (retest, dose inferred, filed as 5.0).

Molecules are shown by their SMILES. This is part of a sample that, as a whole, favours compounds with a hit. Of some 79,000 tested, about 15% had one in any assay. Values without a mark were called inactive. Active and inactive are the calls of the source. Rule as the data show it: active = growth inhibition above about 70%; inactive = the rest.

We go through nine compounds from PubChem BioAssay (NCI).

Consider `CCc1ccccc1NC(=O)C1=C(C)NC(C)=C(C(=O)Nc2c(CC)cccc2CC)C1c1ccc2c(c1)OCO2` (configuration not stated), for which the growth inhibition in test [1] (setting [7]) was 30%; in test [1] (setting [8]) it was 30%; in test [1] (at 50.0 µM) it was 89.5% (active); in test [2] (setting [7]), 22%; in test [2] (setting [8]), 22%; in test [2] (at 50.0 µM), 88.7% (active). The growth inhibition is 29% in test [3] (setting [7]); 29% in test [3] (setting [8]); 89.3% (active) in test [3] (at 50.0 µM); 15% in test [4] (setting [7]); 15% in test [4] (setting [8]); 85.8% (active) in test [4] (at 50.0 µM). In addition, the growth inhibition in test [5] (setting [7]) was 24%; in test [5] (setting [8]), 24%; in test [5] (at 50.0 µM), 90.3% (active); in test [6] (setting [7]), 28%; in test [6] (setting [8]) it was 28%; in test [6] (at 50.0 µM), 87.7% (active).
For `CCN(CC)CCOC(=O)CCN1CC2CCC(CC2)C1`, the growth inhibition was 14% in test [1] (setting [7]); 15% in test [1] (setting [8]); -35.6% in test [1] (at 50.0 µM); 13% in test [2] (setting [7]); 7% in test [2] (setting [8]); -22.1% in test [2] (at 50.0 µM). The growth inhibition was 17% in test [3] (setting [7]); 4% in test [3] (setting [8]); -23.9% in test [3] (at 50.0 µM); 23% in test [4] (setting [7]); 3% in test [4] (setting [8]); 9.4% in test [4] (at 50.0 µM). Moreover, the growth inhibition in test [5] (setting [7]) was 0%; in test [5] (setting [8]), -4%; in test [5] (at 50.0 µM), -32.8%; in test [6] (setting [7]), 18%; in test [6] (setting [8]), 10%; in test [6] (at 50.0 µM) it was -21.4%.
With `OCCOCCO[P+]1(OCCOCCO)n2c3ccc2C(c2ccccc2)=C2C=CC(=N2)C(c2ccccc2)=c2ccc(n21)=C(c1ccccc1)C1=NC(=C3c2ccccc2)C=C1`, the growth inhibition in test [1] (setting [7]) was 99% (active); in test [1] (setting [8]), 98% (active); in test [1] (at 50.0 µM), 91.3% (active); in test [2] (setting [7]) it was 100% (active); in test [2] (setting [8]), 99% (active); in test [2] (at 50.0 µM), 92.2% (active). The growth inhibition in test [3] (setting [7]) was 99% (active); in test [3] (setting [8]) it was 98% (active); in test [3] (at 50.0 µM), 92% (active); in test [4] (setting [7]), 97% (active); in test [4] (setting [8]), 99% (active); in test [4] (at 50.0 µM), 91.4% (active). For the same compound, the growth inhibition in test [5] (setting [7]) is 100% (active); in test [5] (setting [8]) it was 99% (active); in test [5] (at 50.0 µM), 89% (active); in test [6] (setting [7]), 97% (active); in test [6] (setting [8]), 98% (active); in test [6] (at 50.0 µM), 85.8% (active).
With `Cc1ccc(C2SCc3nc4ccccc4n32)cc1` (configuration not stated), the growth inhibition was -4% in test [1] (setting [7]); 51% in test [1] (setting [8]); 31.2% in test [1] (at 50.0 µM); -38% in test [2] (setting [7]); 39% in test [2] (setting [8]); 20.8% in test [2] (at 50.0 µM). The growth inhibition in test [3] (setting [7]) was -26%; in test [3] (setting [8]), 57%; in test [3] (at 50.0 µM), 49.1%; in test [4] (setting [7]) it was 2%; in test [4] (setting [8]), 46%; in test [4] (at 50.0 µM) it was 34%. For the same compound, the growth inhibition was -2% in test [5] (setting [7]); 93% (active) in test [5] (setting [8]); 70.4% (active) in test [5] (at 50.0 µM); 13% in test [6] (setting [7]); 86% (active) in test [6] (setting [8]); 48.9% in test [6] (at 50.0 µM).
Consider `CCOC(=O)NCCCc1ccc2oc3ccccc3c2c1`, for which the growth inhibition in test [1] (setting [7]) is -1%; in test [1] (setting [8]), 97% (active); in test [1] (at 50.0 µM), 81.6% (active); in test [2] (setting [7]), -3%; in test [2] (setting [8]), 98% (active); in test [2] (at 50.0 µM), 19.6%. Also, the growth inhibition in test [3] (setting [7]) was -3%; in test [3] (setting [8]), 97% (active); in test [3] (at 50.0 µM), 90.8% (active); in test [4] (setting [7]), 1%; in test [4] (setting [8]) it was 95% (active); in test [4] (at 50.0 µM), -12.7%. Moreover, the growth inhibition in test [5] (setting [7]) is 9%; in test [5] (setting [8]), 98% (active); in test [5] (at 50.0 µM) it was 19.8%; in test [6] (setting [7]), -1%; in test [6] (setting [8]), 97% (active); in test [6] (at 50.0 µM) it was 57.9%.
In the case of `C[n+]1c(/C=C/c2ccc([N+](=O)[O-])cc2)ccc2ccccc21`, the growth inhibition was 6% in test [1] (setting [7]); 85% (active) in test [1] (setting [8]); 42% in test [1] (at 50.0 µM); -2% in test [2] (setting [7]); 89% (active) in test [2] (setting [8]); 60.8% in test [2] (at 50.0 µM). Besides, the growth inhibition in test [3] (setting [7]) was 2%; in test [3] (setting [8]), 77% (active); in test [3] (at 50.0 µM), 69.7%; in test [4] (setting [7]) it was 12%; in test [4] (setting [8]), 77% (active); in test [4] (at 50.0 µM), 82.7% (active). Further, the growth inhibition in test [5] (setting [7]) is -2%; in test [5] (setting [8]) it was 92% (active); in test [5] (at 50.0 µM), 11.7%; in test [6] (setting [7]) it was 16%; in test [6] (setting [8]), 92% (active); in test [6] (at 50.0 µM), 80.2% (active).
Regarding `O=[N+]([O-])c1ccc(C2=CSc3ccccc3N2)cc1`, the growth inhibition was -17% in test [1] (setting [7]); 6% in test [1] (setting [8]); 49.7% in test [1] (at 50.0 µM); -30% in test [2] (setting [7]); -5% in test [2] (setting [8]); 59.4% in test [2] (at 50.0 µM). Besides, the growth inhibition in test [3] (setting [7]) was -11%; in test [3] (setting [8]), -7%; in test [3] (at 50.0 µM) it was 58%; in test [4] (setting [7]) it was 11%; in test [4] (setting [8]), 25%; in test [4] (at 50.0 µM), 22.9%. In addition, the growth inhibition was -16% in test [5] (setting [7]); 19% in test [5] (setting [8]); 73.4% (active) in test [5] (at 50.0 µM); -43% in test [6] (setting [7]); 31% in test [6] (setting [8]); 58.2% in test [6] (at 50.0 µM).
On to `CCC(CC)COC(=O)C(C)=O`, for which the growth inhibition in test [1] (setting [7]) was -2%; in test [1] (setting [8]), 1%; in test [1] (at 50.0 µM), -11.7%; in test [2] (setting [7]), 2%; in test [2] (setting [8]), 0%; in test [2] (at 50.0 µM), 19.4%. Further, the growth inhibition in test [3] (setting [7]) was 1%; in test [3] (setting [8]) it was 3%; in test [3] (at 50.0 µM) it was 18.1%; in test [4] (setting [7]), -1%; in test [4] (setting [8]), -4%; in test [4] (at 50.0 µM) it was 25.6%. Further, the growth inhibition in test [5] (setting [7]) was 0%; in test [5] (setting [8]) it was 5%; in test [5] (at 50.0 µM), 4.3%; in test [6] (setting [7]), -1%; in test [6] (setting [8]), 2%; in test [6] (at 50.0 µM) it was 26.9%.
Turning to `CCOc1ccccc1-c1nc2c(s1)C(=O)c1ccccc1C2=O`, the growth inhibition is 87% (active) in test [1] (setting [7]); 98% (active) in test [1] (setting [8]); 90% (active) in test [1] (at 50.0 µM); 100% (active) in test [2] (setting [7]); 99% (active) in test [2] (setting [8]); 91.4% (active) in test [2] (at 50.0 µM). Besides, the growth inhibition in test [3] (setting [7]) was 85% (active); in test [3] (setting [8]), 98% (active); in test [3] (at 50.0 µM), 92% (active); in test [4] (setting [7]) it was 52%; in test [4] (setting [8]), 98% (active); in test [4] (at 50.0 µM), 89.9% (active). Besides, the growth inhibition in test [5] (setting [7]) is 98% (active); in test [5] (setting [8]) it was 98% (active); in test [5] (at 50.0 µM), 92.3% (active); in test [6] (setting [7]) it was 94% (active); in test [6] (setting [8]), 98% (active); in test [6] (at 50.0 µM) it was 91.8% (active).
